Consider nine sequences from publication PMC8384837, “Expanding the binding specificity for RNA recognition by a PUF domain”.

Test in all cases: yeast three-hybrid, YBZ-1, SC-Leu-His + 0.5 mM 3-AT, 4 days
Holding throughout (conditions): tags: N-Gal4 AD-HA kept; label: inside an RPR1-promoter hybrid RNA with tandem MS2 sites; ssRNA

One assay concerns the target PUM1 PUF domain R1-RLT (Homo sapiens, UniProt Q14671 828-1176, S863R;R864L;Q867T). In a few lines: (§1)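 Repeat regions from input (SC-Leu) and selection (SC-Leu-His + 0.5 mM 3-AT) plates were PCR-amplified and Illumina-sequenced after four days of growth. The cells were strain YBZ-1 with a LexA–MS2 coat fusion and a HIS3 reporter, co-expressing Pumilio-1 PUF domain libraries and matching RNA elements from a centromeric plasmid. The interaction score is the log change in variant frequency from input to selection, taken in log2 with a pseudocount of 1 for absent variants.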

The next assay concerns the target PUM1 PUF domain R5-ERC (Homo sapiens, UniProt Q14671 828-1176, C1007E;Q1011C). In a few lines:
as §1

For the next assay, the target named is PUM1 PUF domain R5-KTL (Homo sapiens, UniProt Q14671 828-1176, C1007K;R1008T;Q1011L). The essentials:
as §1

A further assay deals with PUM1 PUF domain R5-LHG (Homo sapiens, UniProt Q14671 828-1176, C1007L;R1008H;Q1011G). The essentials: as §1
Chain of PUM1 PUF domain R5-LHG (Q14671 828-1176 C1007L/R1008H/Q1011G): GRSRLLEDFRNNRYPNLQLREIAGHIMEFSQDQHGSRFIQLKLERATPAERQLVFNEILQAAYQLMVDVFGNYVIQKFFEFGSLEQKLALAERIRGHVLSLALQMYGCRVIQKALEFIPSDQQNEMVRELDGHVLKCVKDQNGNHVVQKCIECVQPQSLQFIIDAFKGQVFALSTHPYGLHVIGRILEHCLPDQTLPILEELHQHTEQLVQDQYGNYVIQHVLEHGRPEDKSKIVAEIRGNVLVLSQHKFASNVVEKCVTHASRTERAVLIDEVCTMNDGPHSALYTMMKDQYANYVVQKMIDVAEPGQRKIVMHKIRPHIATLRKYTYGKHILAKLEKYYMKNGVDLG
Another assay deals with PUM1 PUF domain R5-KRD (Homo sapiens, UniProt Q14671 828-1176, C1007K;Q1011D). The essentials:
as §1

In the next assay the target is PUM1 PUF domain R5-KQV (Homo sapiens, UniProt Q14671 828-1176, C1007K;R1008Q;Q1011V). In a few lines:
as §1

The target in a further assay is PUM1 PUF domain R5-LWV (Homo sapiens, UniProt Q14671 828-1176, C1007L;R1008W;Q1011V). In a few lines:
as §1

A further assay deals with PUM1 PUF domain R7-TPG (Homo sapiens, UniProt Q14671 828-1176, S1079T;N1080P;E1083G). The essentials:
as §1

The next assay has as its target PUM1 PUF domain R7-GIV (Homo sapiens, UniProt Q14671 828-1176, S1079G;N1080I;E1083V). The essentials: as §1
The target of another assay is PUM1 PUF domain R3-RTF (Homo sapiens, UniProt Q14671 828-1176, C935R;R936T;Q939F). In a few lines: as §1
Chain of PUM1 PUF domain R3-RTF (Q14671 828-1176 C935R/R936T/Q939F): as the sequence (Q14671 828-1176 C1007L/R1008H/Q1011G) above, with C108R, R109T, Q112F, L180C, H181R, G184Q counted along it

Chain of PUM1 PUF domain R5-ERC (Q14671 828-1176 C1007E/Q1011C): as the sequence (Q14671 828-1176 C1007L/R1008H/Q1011G) above, with L180E, H181R, G184C counted along it
Chain of PUM1 PUF domain R1-RLT (Q14671 828-1176 S863R/R864L/Q867T): as the sequence (Q14671 828-1176 C1007L/R1008H/Q1011G) above, with S36R, R37L, Q40T, L180C, H181R, G184Q counted along it
Chain of PUM1 PUF domain R5-KRD (Q14671 828-1176 C1007K/Q1011D): as the sequence (Q14671 828-1176 C1007L/R1008H/Q1011G) above, with L180K, H181R, G184D counted along it
Chain of PUM1 PUF domain R5-KTL (Q14671 828-1176 C1007K/R1008T/Q1011L): as the sequence (Q14671 828-1176 C1007L/R1008H/Q1011G) above, with L180K, H181T, G184L counted along it
Chain of PUM1 PUF domain R5-LWV (Q14671 828-1176 C1007L/R1008W/Q1011V): as the sequence (Q14671 828-1176 C1007L/R1008H/Q1011G) above, with H181W, G184V counted along it
Chain of PUM1 PUF domain R5-KQV (Q14671 828-1176 C1007K/R1008Q/Q1011V): as the sequence (Q14671 828-1176 C1007L/R1008H/Q1011G) above, with L180K, H181Q, G184V counted along it
Chain of PUM1 PUF domain R7-TPG (Q14671 828-1176 S1079T/N1080P/E1083G): as the sequence (Q14671 828-1176 C1007L/R1008H/Q1011G) above, with L180C, H181R, G184Q, S252T, N253P, E256G counted along it
Chain of PUM1 PUF domain R7-GIV (Q14671 828-1176 S1079G/N1080I/E1083V): as the sequence (Q14671 828-1176 C1007L/R1008H/Q1011G) above, with L180C, H181R, G184Q, S252G, N253I, E256V counted along it

On to “GGCUAGAACUAGUGGAUCCCCCGGCGCCCGGCGGCUCGAGCCCGGGUAAGUGUAAAUGGUCUGCAUGCCGCCGGGCGCCAUGCCUGCAGGUCGACUCUAGAAAACAUG”, for which the binding signal with PUM1 PUF domain R1-RLT is 3.03 log2 enrichment (interaction score).

For “GGCUAGAACUAGUGGAUCCCCCGGCGCCCGGCGGCUCGAGCCCGGGUAAGUGUCAAUAGUCUGCAUGCCGCCGGGCGCCAUGCCUGCAGGUCGACUCUAGAAAACAUG”, the binding signal is 1.33 log2 enrichment (interaction score) with PUM1 PUF domain R5-ERC; 2.84 log2 enrichment (interaction score) with PUM1 PUF domain R5-KTL; 1.75 log2 enrichment (interaction score) with PUM1 PUF domain R5-LHG; 6.86 log2 enrichment (interaction score) with PUM1 PUF domain R5-KRD; 5.39 log2 enrichment (interaction score) with PUM1 PUF domain R5-KQV.

Turning to “GGCUAGAACUAGUGGAUCCCCCGGCGCCCGGCGGCUCGAGCCCGGGUAAGUGUUAAUAGUCUGCAUGCCGCCGGGCGCCAUGCCUGCAGGUCGACUCUAGAAAACAUG”, the binding signal in the assay with PUM1 PUF domain R5-KTL is 1.72 log2 enrichment (interaction score); with PUM1 PUF domain R5-KRD it was 4.94 log2 enrichment (interaction score); in the assay with PUM1 PUF domain R5-KQV, 2.42 log2 enrichment (interaction score); in the assay with PUM1 PUF domain R5-LWV, 2.42 log2 enrichment (interaction score).

For the sequence “GGCUAGAACUAGUGGAUCCCCCGGCGCCCGGCGGCUCGAGCCCGGGUAAGUGUAAAUAGUCUGCAUGCCGCCGGGCGCCAUGCCUGCAGGUCGACUCUAGAAAACAUG”, the binding signal in the assay with PUM1 PUF domain R5-ERC was 2.93 log2 enrichment (interaction score); in the assay with PUM1 PUF domain R5-LHG it was 2.63 log2 enrichment (interaction score).

Turning to “GGCUAGAACUAGUGGAUCCCCCGGCGCCCGGCGGCUCGAGCCCGGGUAAGUUUAAAUAGUCUGCAUGCCGCCGGGCGCCAUGCCUGCAGGUCGACUCUAGAAAACAUG”, the binding signal in the assay with PUM1 PUF domain R7-TPG was 4.42 log2 enrichment (interaction score); with PUM1 PUF domain R7-GIV, 2.42 log2 enrichment (interaction score).

Regarding “GGCUAGAACUAGUGGAUCCCCCGGCGCCCGGCGGCUCGAGCCCGGGUAAGUGUAAAUCGUCUGCAUGCCGCCGGGCGCCAUGCCUGCAGGUCGACUCUAGAAAACAUG”, the binding signal with PUM1 PUF domain R1-RLT was 4.76 log2 enrichment (interaction score).

For “GGCUAGAACUAGUGGAUCCCCCGGCGCCCGGCGGCUCGAGCCCGGGUAAGUGUAAAUUGUCUGCAUGCCGCCGGGCGCCAUGCCUGCAGGUCGACUCUAGAAAACAUG”, the binding signal in the assay with PUM1 PUF domain R1-RLT was 4.16 log2 enrichment (interaction score).

For “GGCUAGAACUAGUGGAUCCCCCGGCGCCCGGCGGCUCGAGCCCGGGUAAGUGUGAAUAGUCUGCAUGCCGCCGGGCGCCAUGCCUGCAGGUCGACUCUAGAAAACAUG”, the binding signal with PUM1 PUF domain R5-ERC is 3.21 log2 enrichment (interaction score); with PUM1 PUF domain R5-LHG, 4.33 log2 enrichment (interaction score); with PUM1 PUF domain R5-KRD it was 1.06 log2 enrichment (interaction score); with PUM1 PUF domain R5-LWV it was 1.82 log2 enrichment (interaction score).

Turning to “GGCUAGAACUAGUGGAUCCCCCGGCGCCCGGCGGCUCGAGCCCGGGUAAGUGUAAUUAGUCUGCAUGCCGCCGGGCGCCAUGCCUGCAGGUCGACUCUAGAAAACAUG”, the binding signal with PUM1 PUF domain R3-RTF was 2.83 log2 enrichment (interaction score).
